Measured values as given in PubChem BioAssay (NCATS).
Records with an inconclusive call do not appear. Calls of active or inactive are those of the source. Unless noted, calls follow the shape of the dose curve; as a rule, active = well fitted curve in the direction sought with a large enough effect; inconclusive = small, poorly fitted or top-dose-only effect, or another doubt; inactive = no such curve, though single readings can be large; an effect the other way counts as inactive or inconclusive.

What was measured:
[1] = Validation screen for small molecules that induce DNA re-replication in MCF 10A normal breast cells (AID 463097); also: nearly all actives have a fitted effect of over 60% in size
Method in brief: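 250 MCF 10A cells/well; compound pin-transferred; 48 hr, 37 C, 5% CO2; Hoechst 40 min; imaged 405/500-530 nm. Hits = more high-intensity nuclei.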

[2] = molecular target: Ubiquitin carboxyl-terminal hydrolase 2 (Homo sapiens) (UniProt O75604); experiment: qHTS Validation Assay for Inhibitors of Ubiquitin-specific Protease USP2a Using CHOP2 as the Reporter (AID 463106)
Method in brief: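 Fluorescence read-out at Ex 485nm/Em 531nm after 60min RT, following addition of 25nM Ub-CHOP2 plus 25nM reporter substrate to USP2 core (10nM) pretreated 30min with compound. Data normalized to NEM full inhibition; concentration-response curves fitted.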

[3] = molecular target: DNA polymerase III PolC-type (Bacillus subtilis (strain 168)) (UniProt P13267); experiment: qHTS Validation Assay for the Inhibitors of DNA Replication in Gram-Positive Bacteria (AID 485295);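 also: reconstituted holoenzyme with PolC plus beta clamp SSB and primase; PicoGreen fluorescence of double-stranded DNA made on primed circular M13 template; series mostly up to about 57 µM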
DNA polymerase III PolC-type (Bacillus subtilis (strain 168)), sequence (P13267 whole entry, looked up): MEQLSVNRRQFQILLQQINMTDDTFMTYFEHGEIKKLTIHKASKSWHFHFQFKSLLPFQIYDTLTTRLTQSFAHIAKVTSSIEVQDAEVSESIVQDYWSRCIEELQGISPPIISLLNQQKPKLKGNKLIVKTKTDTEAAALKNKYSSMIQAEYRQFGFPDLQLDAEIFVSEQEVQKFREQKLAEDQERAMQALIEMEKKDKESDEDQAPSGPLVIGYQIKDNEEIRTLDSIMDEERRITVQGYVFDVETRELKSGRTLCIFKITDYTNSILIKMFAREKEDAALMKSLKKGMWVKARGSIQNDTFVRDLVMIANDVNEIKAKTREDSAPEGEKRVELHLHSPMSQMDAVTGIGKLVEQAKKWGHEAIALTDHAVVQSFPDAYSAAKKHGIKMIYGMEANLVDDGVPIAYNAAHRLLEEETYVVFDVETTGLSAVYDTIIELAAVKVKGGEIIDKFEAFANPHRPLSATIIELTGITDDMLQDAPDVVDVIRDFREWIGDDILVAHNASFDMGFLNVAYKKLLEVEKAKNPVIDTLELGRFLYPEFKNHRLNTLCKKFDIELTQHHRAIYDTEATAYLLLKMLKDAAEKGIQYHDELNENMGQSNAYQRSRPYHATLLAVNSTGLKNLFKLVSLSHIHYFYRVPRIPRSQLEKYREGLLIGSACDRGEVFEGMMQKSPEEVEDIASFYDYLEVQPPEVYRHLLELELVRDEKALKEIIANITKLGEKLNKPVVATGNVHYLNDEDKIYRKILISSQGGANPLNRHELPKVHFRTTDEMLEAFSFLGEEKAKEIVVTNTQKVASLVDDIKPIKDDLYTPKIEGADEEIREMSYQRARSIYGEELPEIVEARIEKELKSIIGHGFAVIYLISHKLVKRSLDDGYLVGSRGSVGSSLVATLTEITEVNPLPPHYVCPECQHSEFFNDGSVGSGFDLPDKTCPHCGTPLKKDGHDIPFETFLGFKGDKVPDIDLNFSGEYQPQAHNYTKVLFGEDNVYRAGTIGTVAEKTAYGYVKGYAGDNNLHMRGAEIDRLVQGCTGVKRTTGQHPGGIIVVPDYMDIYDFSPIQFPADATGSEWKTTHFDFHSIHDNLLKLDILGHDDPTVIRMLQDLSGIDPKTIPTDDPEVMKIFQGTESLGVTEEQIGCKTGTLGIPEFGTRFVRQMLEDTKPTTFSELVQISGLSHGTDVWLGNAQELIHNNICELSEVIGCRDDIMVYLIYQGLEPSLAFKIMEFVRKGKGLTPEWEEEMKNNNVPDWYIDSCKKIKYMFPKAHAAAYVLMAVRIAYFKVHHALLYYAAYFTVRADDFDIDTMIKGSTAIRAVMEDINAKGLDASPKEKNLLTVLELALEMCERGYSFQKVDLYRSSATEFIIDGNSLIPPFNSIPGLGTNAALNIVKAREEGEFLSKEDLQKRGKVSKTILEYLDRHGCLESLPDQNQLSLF
Method in brief: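 PicoGreen fluorescence (ex 480–485/em 535–540 nm) reports dsDNA synthesized on ssM13Gori template with dNTPs/NTPs. Enzyme: holoenzyme rebuilt from purified PolC, beta subunit, SSB and primase. Compound preincubated before substrate addition; RT throughout.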

[4] = molecular target: Tumor susceptibility gene 101 protein (Homo sapiens) (UniProt Q99816); experiment: qHTS Validation Assay for Iinhibitors of HIV-1 Budding by Blocking the Interaction of PTAP/TSG101 (AID 485342; calls by dose curve)
Method in brief: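 FP read-out: FITC-PTAP peptide, 50 nM final, binding Tsg101 binding domain, 10 uM final; 20 min r.t.; 10 mM HEPES pH 7.5, 0.15 M NaCl, 0.01% Tween 20, 3 mM EDTA, 0.1 mM TCEP.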

[5] = qHTS Validation Assay to Find Inhibitors of Chronic Active B-Cell Receptor Signaling (AID 485345; active = well fitted curve in the direction sought with a large enough effect in the main read-out, with a control signal flat, not every such curve was filed as active)
Method in brief: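 TMD8 ABC-DLBCL cells stably carrying doxycycline-inducible IkappaBalpha–green luciferase fusion plus unfused red luciferase; compounds 46 uM to 3 nM, 4 h at 37C with doxycycline. Corrected green/red luminescence ratio normalized to 10 uM MG-132 and basal cell wells; curves fitted.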

[6] = molecular target: Beta-2 adrenergic receptor (Homo sapiens) (UniProt P07550); experiment: qHTS validation assay of beta-arrestin-biased ligands of beta2-adrenergic receptor (AID 485366)
Beta-2 adrenergic receptor (Homo sapiens), sequence (P07550 whole entry, looked up): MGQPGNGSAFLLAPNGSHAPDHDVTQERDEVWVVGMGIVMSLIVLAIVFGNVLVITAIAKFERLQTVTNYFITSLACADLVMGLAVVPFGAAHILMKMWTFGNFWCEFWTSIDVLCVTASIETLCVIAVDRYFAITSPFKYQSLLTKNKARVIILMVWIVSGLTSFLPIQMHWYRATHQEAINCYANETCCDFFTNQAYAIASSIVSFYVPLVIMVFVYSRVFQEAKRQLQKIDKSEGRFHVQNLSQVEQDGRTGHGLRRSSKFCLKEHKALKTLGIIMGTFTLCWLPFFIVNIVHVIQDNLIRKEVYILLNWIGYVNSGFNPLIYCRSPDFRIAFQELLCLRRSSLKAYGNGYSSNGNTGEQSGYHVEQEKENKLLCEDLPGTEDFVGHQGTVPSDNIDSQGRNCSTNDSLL
Method in brief: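 Compound series up to 46 microM applied to beta2-AR/beta-arrestin Tango cells, 18 hr, 37 degrees C, 5% CO2. Read-out: tTA-driven luciferase luminescence, converted to %Activity; concentration-response curves assigned curve classes.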

[7] = Quantitative high throughput screen for delayed death inhibitors of the malarial parasite plastid, 96 hour incubation (AID 488745); also: nearly all actives have a fitted effect of over 70% in size; also: potency is read from the fitted curve at half-maximal effect
Method in brief: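 Luciferase-expressing P. falciparum, infected RBCs 2% Hct/0.1% parasitemia (final); 96 h cpd exposure, 37 C, 5% CO2; RPMI 1640 + 0.5% Albumax, bicarbonate, gentamycin. Readout: luminescence loss = growth inhibition.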

[8] = Quantitative high throughput screen for delayed death inhibitors of the malarial parasite plastid, 48 hour incubation (AID 488752); also: nearly all actives have a fitted effect of over 65% in size; also: potency is read from the fitted curve at half-maximal effect
Method in brief: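 Luciferase-expressing P. falciparum in RBCs, 2% Hct, 0.1% parasitemia final; RPMI 1640 + 0.5% Albumax; 48 h, 37 C, 5% CO2; luminescence readout, signal drop = growth inhibition.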

[9] = molecular target: Thioredoxin reductase 1, cytoplasmic (Rattus norvegicus) (UniProt O89049); experiment: qHTS Assay for Inhibitors of Mammalian Selenoprotein Thioredoxin Reductase 1 (TrxR1) (AID 488773); conditions: Potency: inhibition;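 also: drop in NADPH fluorescence over an 8 min run after selenite addition; series mostly up to about 57 µM; nearly all actives have a fitted effect of over 40% in size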
Thioredoxin reductase 1, cytoplasmic (Rattus norvegicus), sequence (O89049 whole entry, looked up): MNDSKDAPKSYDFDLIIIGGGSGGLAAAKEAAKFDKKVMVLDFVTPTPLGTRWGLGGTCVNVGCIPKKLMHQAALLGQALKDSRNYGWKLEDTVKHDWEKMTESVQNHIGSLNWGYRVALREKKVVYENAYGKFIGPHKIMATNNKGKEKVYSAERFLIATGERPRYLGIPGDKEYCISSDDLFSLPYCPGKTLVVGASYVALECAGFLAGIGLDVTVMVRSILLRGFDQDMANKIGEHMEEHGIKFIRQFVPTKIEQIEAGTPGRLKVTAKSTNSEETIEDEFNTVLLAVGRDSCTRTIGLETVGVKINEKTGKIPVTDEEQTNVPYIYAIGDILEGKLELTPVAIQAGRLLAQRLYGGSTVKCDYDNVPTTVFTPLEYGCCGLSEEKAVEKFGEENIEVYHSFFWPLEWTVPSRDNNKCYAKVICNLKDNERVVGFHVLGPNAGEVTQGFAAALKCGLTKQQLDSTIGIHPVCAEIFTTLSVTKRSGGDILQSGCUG
Method in brief: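 Inhibition is scored from the loss of NADPH fluorescence between first and last reads of an 8-min kinetic run. Selenite (400 uM) was the substrate, added after 15 min compound preincubation at room temperature.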

[10] = molecular target: Flap endonuclease 1 (Homo sapiens) (UniProt P39748); experiment: qHTS Validation Assay for the Inhibitors of Human Flap endonuclease 1 (FEN1) (AID 488816)
Method in brief: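 Enzyme reagent 10 nM; cpds pinned; 15 min RT preinc.; substrate 50 nM final; reads t=0 and 15 min; no-enzyme buffer wells as neg. control; normalized data, 4-parameter Hill fit.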

[11] = molecular target: M-phase phosphoprotein 8 (Homo sapiens) (UniProt Q99549); experiment: qHTS Validation Assay for Inhibitors for MPP8 Chromodomain Interactions with Methylated Histone Tails (AID 488949);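 also: AlphaScreen signal from MPP8 chromodomain bound to biotinylated H3K9me3 peptide; top concentration of the series differs between compounds; nearly all actives have a fitted effect of over 55% in size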
Method in brief: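 AlphaScreen read-out: streptavidin donor and nickel chelate acceptor beads (final 10 ug/mL), 30 min in the dark at RT. Complex of 50 nM MPP8 and 50 nM b-H3(1-18)K9me3 peptide had been exposed to compounds for 30 min beforehand.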

[12] = molecular target: Chromobox protein homolog 1 (Homo sapiens) (UniProt P83916); experiment: qHTS Validation Assay for Inhibitors of HP1-beta Chromodomain Interactions with Methylated Histone Tails (AID 488953);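 also: loss of AlphaScreen luminescence from HP1-beta binding biotinylated H3K9me3 peptide; series mostly up to about 110 µM; nearly all actives have a fitted effect of over 50% in size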
Chromobox protein homolog 1 (Homo sapiens), sequence (P83916 whole entry, looked up): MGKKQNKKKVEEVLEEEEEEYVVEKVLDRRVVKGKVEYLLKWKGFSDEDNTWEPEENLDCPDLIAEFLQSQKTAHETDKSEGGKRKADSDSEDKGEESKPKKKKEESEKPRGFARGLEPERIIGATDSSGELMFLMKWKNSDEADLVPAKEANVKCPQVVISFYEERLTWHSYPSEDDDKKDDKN
Method in brief: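 AlphaScreen proximity readout: streptavidin donor and Ni-chelate acceptor beads, 10 ug/mL final, 30 min dark, RT. Complex of 50 nM HP1-beta and 50 nM b-H3(1-18)K9me3 formed 30 min, then compound-treated 30 min; PBS pH 7.4/0.01% Tween-20.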

[13] = molecular target: Methanococcus maripaludis chaperonin (MmCpn) (UniProt Q6LX38); experiment: High-Throughput Screening for Modulators of Cytosolic Chaperonin Activity: MmCpn Primary Screen (AID 488978);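 also: 50 nM MmCpn enzyme hydrolysing 30 µM ATP at 37 °C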
Methanococcus maripaludis chaperonin (MmCpn), sequence (Q6LX38 1-543): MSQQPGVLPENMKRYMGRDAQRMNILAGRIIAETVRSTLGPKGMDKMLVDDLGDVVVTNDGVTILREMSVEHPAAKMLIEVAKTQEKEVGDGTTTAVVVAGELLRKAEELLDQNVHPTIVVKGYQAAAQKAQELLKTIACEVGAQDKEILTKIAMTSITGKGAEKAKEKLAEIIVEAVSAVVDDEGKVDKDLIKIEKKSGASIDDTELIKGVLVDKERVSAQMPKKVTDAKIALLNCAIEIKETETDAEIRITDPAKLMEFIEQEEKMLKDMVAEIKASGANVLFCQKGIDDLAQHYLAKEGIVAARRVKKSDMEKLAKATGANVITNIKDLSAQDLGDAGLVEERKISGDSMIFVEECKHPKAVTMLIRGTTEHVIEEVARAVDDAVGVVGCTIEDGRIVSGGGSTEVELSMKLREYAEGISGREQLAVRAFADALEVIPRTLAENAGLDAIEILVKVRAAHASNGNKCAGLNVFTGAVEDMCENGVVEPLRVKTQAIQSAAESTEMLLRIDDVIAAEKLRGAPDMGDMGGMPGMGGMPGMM
Method in brief: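 ADP formation read by HTRF Transcreener, 665/590 nm emission after 320 nm excitation. Enzyme: archaeal chaperonin at 50 nM final; substrate ATP 30 uM final; 10 min, 37C, after 5 min compound preincubation at RT.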

[14] = molecular target: Thyrotropin receptor (Homo sapiens) (UniProt P16473); experiment: qHTS Assay for Antagonists of the Thyroid Stimulating Hormone Receptor (AID 488980); also: series mostly up to about 58 µM
Thyrotropin receptor (Homo sapiens), sequence (P16473 whole entry, looked up): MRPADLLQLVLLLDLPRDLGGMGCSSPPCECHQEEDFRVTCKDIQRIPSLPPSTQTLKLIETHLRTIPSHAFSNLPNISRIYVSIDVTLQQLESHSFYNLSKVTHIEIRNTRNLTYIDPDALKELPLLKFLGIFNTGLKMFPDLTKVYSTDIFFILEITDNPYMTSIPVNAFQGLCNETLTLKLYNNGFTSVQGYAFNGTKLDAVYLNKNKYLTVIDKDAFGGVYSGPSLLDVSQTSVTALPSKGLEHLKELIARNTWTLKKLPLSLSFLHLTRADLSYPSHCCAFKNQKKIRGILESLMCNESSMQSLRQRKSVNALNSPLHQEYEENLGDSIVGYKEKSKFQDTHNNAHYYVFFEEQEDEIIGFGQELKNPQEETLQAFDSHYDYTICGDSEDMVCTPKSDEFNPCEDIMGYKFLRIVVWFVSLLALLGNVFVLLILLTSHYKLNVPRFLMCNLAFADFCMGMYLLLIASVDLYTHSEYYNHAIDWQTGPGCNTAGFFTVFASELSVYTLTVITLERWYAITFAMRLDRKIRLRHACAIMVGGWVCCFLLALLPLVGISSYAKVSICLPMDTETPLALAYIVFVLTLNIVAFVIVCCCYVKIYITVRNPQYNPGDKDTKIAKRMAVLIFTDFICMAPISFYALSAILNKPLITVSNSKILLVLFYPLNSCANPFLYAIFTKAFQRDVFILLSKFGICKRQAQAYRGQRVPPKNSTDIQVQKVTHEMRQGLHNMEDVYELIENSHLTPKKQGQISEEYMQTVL
Method in brief: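 TSHR-HEK293 cells; 70 uM RO 20-1724 PDE inhibitor; compound + EC80 TSH (4 nM final); anti-cAMP cryptate antibody/cAMP-d2 in lysis buffer, 30 min RT; HTRF 665/620 nm read.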

[15] = molecular target: D(1A) dopamine receptor (Homo sapiens) (UniProt P21728); experiment: HTS Assay for Allosteric Agonists of the Human D1 Dopamine Receptor: Primary Screen for Agonists (AID 488981); also: potency is read from the fitted curve at half-maximal effect
D(1A) dopamine receptor (Homo sapiens), sequence (P21728 whole entry, looked up): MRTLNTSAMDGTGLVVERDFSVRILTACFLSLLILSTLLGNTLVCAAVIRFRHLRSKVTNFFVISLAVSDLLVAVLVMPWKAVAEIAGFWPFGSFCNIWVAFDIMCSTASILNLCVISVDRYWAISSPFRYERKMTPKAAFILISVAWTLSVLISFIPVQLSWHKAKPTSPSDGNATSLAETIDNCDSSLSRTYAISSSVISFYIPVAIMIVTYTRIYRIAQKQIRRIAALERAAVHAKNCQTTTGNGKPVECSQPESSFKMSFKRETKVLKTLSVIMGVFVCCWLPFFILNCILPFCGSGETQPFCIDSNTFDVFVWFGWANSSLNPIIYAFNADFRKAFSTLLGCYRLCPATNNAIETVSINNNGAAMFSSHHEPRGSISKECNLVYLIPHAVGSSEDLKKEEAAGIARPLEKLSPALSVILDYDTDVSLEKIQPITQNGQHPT
Method in brief: (§1)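 Tetracycline-induced HEK293 Trex D1 cells with forced coupling to calcium, loaded with no-wash calcium dye; kinetic fluorescence read 180 s after compound addition for agonism, then a further 180 s after an EC20 dopamine challenge for potentiation.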

[16] = molecular target: D(1A) dopamine receptor (Homo sapiens) (UniProt P21728); experiment: HTS Assay for Allosteric Agonists of the Human D1 Dopamine Receptor: Primary Screen for Potentiators (AID 488982)
Method in brief: as §1

[17] = molecular target: Thioredoxin reductase 1, cytoplasmic (Rattus norvegicus) (UniProt O89049); experiment: qHTS Assay for Substrates of Mammalian Selenoprotein Thioredoxin Reductase 1 (TrxR1) (AID 488772);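 also: series mostly up to about 57 µM; a drop in NADPH fluorescence below the no-compound background marks a TrxR1 substrate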
Method in brief: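 In this dual-purpose format, potential substrates are identified from the first fluorescence read after selenite addition, not from the 8-minute delta. Rat enzyme is preincubated with NADPH and then with compound at ~22 deg C.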

[18] = molecular target: Transient receptor potential cation channel subfamily V member 1 (Homo sapiens) (UniProt Q8NER1); experiment: HTS Assay for Compounds that Act as Enhancers of the Vanilloid Receptor 1 (AID 488979)
Method in brief: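 TRPV1 cells loaded with Fluo-8 calcium dye; compound added and Ca2+ signal (ex 480/em 520 nm) followed 3 min, then capsaicin at EC20 added and read 2 more min to detect enhancement.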

[19] = molecular target: D(1A) dopamine receptor (Homo sapiens) (UniProt P21728); experiment: HTS Assay for Allosteric Agonists of the Human D1 Dopamine Receptor: Primary Screen for Antagonists (AID 488983);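 also: calcium flux response to an EC80 dopamine challenge measured with no-wash dye; nearly all actives have a fitted effect of over 65% in size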; also: potency is read from the fitted curve at half-maximal effect
Method in brief: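 Calcium flux readout, no-wash dye, inducible HEK293 T-REx D1 line (force-coupled). Compound added after 10 s baseline, 180 s kinetic read; then dopamine at EC80, further 180 s read.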

[20] = molecular target: ATP-dependent 6-phosphofructokinase (Trypanosoma brucei brucei) (UniProt O15648); experiment: qHTS Validation Assay to Find Inhibitors of T. brucei phosphofructokinase (AID 485368); conditions: outcome: dose series up to 57.5 µM
ATP-dependent 6-phosphofructokinase (Trypanosoma brucei brucei), sequence (O15648 whole entry, looked up): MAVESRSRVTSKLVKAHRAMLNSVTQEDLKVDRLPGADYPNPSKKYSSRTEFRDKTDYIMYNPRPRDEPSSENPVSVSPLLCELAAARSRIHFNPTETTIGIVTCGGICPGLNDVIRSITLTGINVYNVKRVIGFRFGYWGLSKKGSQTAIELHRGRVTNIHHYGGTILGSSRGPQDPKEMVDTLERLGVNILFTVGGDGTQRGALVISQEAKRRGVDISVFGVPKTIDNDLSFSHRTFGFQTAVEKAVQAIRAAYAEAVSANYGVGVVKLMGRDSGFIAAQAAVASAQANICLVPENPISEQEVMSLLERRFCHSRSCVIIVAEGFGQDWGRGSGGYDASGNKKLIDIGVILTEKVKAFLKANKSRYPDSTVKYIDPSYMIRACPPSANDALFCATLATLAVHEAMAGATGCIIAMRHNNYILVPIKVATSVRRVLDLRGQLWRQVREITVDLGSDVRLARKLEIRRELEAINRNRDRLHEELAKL
Method in brief: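 qHTS format, up to 57 uM. PFK 1.25 nM; F6P 0.5 mM; ATP 0.1 mM; 5 mM MgCl2, 0.01% Tween20, 0.1% BSA; 0.1 M TEA pH 8.0; 45 min RT; ADP-Glo readout; no-enzyme control = full inhibition.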

Measured: Potency

CN(C)CC/C=C1\c2ccccc2COc2ccccc21
not listed: [17] | [18] | [19] | [20]
inactive: all other assays above

c1cnc(N2CCN(Cc3ccc4c(c3)OCO4)CC2)nc1
not listed: [9] | [10] | [15] | [20]
inactive: all other assays above

CCNC(=O)N1CCN(CCCC(c2ccc(F)cc2)c2ccc(F)cc2)CC1
active: [7] 1.65 µM | [8] 2.94 µM | [15] 15.8 µM
not listed: [10] | [12] | [17] | [18] | [19]
inactive: all other assays above

NC(=O)N1c2ccccc2C=Cc2ccccc21
not listed: [7] | [14] | [15]
inactive: all other assays above

CN1CCN(C2=Nc3ccccc3Oc3ccc(Cl)cc32)CC1
active: [19] 0.398 µM
not listed: [7] | [8] | [17]
inactive: all other assays above

CCCN1C[C@H](CSC)C[C@@H]2c3cccc4[nH]cc(c34)C[C@H]21
not listed: [7] | [8] | [12] | [18] | [19]
inactive: all other assays above

COc1ccc([C@@H]2Sc3ccccc3N(CCN(C)C)C(=O)[C@@H]2OC(C)=O)cc1
not listed: [9] | [10] | [16] | [18]
inactive: all other assays above

N[C@@H](COP(=O)(O)O)C(=O)O
not listed: [9]
inactive: all other assays above

CCN(Cc1ccncc1)C(=O)C(CO)c1ccccc1 (stereo not drawn)
not listed: [18]
inactive: all other assays above

CCN(CC)CCNC(=O)c1cc(S(C)(=O)=O)ccc1OC
not listed: [9] | [20]
inactive: all other assays above

O=C(O)CN(CCOCCOCCN(CC(=O)O)CC(=O)O)CC(=O)O
not listed: [7] | [15]
inactive: all other assays above

CN(C)C(=O)Oc1ccc[n+](C)c1
not listed: [9] | [11] | [12] | [15] | [17] | [18]
inactive: all other assays above

CCOC(=O)c1cnc2c(cnn2CC)c1NN=C(C)C
not listed: [14] | [15]
inactive: all other assays above

CCCNC(C)C(=O)Nc1ccccc1C (stereo not drawn)
not listed: [8] | [9] | [12] | [15]
inactive: all other assays above

Cc1ccc(=O)n(-c2ccccc2)c1
not listed: [7]
inactive: all other assays above
